In PubChem BioAssay (NCI):
Compounds without any hit were thinned out: in the full panel of roughly 83,000, 20% have a hit.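 Method: cells in 96-well plates; compound added at one concentration; 48 h incubation; percent growth measured; values under 10 scored active.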 Values without a mark were called inactive. Active and inactive are the calls of the source.

Key:
Experiment in all cases: NCI-60 one-dose screen, 48 h (100 = growth as untreated, 0 = no growth, -100 = all killed)
Conditions in all cases: 10 µM unless noted
[1] = system: SK-MEL-2 melanoma
[2] = system: EKVX NSCLC
[3] = system: SN12C renal
[4] = system: UO-31 renal
[5] = system: TK-10 renal
[6] = system: ACHN renal
[7] = system: CAKI-1 renal
[8] = system: A498 renal
[9] = system: CCRF-CEM leukemia
[10] = system: MOLT-4 leukemia
[11] = system: SR leukemia
[12] = system: RPMI-8226 leukemia
[13] = system: OVCAR-8 ovarian
[14] = system: OVCAR-5 ovarian
[15] = system: OVCAR-4 ovarian
[16] = system: SK-OV-3 ovarian
[17] = system: IGROV1 ovarian
[18] = system: OVCAR-3 ovarian
[19] = system: HS 578T breast
[20] = system: NCI/ADR-RES ovarian

Row | SMILES | growth [1] | growth [2] | growth [3] | growth [4] | growth [5] | growth [6] | growth [7] | growth [8] | growth [9] | growth [10] | growth [11] | growth [12] | growth [13] | growth [14] | growth [15] | growth [16] | growth [17] | growth [18] | growth [19] | growth [20]
1 | CC(C)=CCNc1ncnc2c1ncn2C1OC(CO)C(O)C1O (stereo not given) | -33.2% [1 mM] (active) | 41.1% [1 mM] | -2.66% [1 mM] (active) | -72.4% [1 mM] (active) | -10.5% [1 mM] (active) | 2.42% [1 mM] (active) | -36.9% [1 mM] (active) | -54.2% [1 mM] (active) | -56.6% [1 mM] (active) | -26.6% [1 mM] (active) | 1.23% [1 mM] (active) | -40.1% [1 mM] (active) | -40.8% [1 mM] (active) | 19.2% [1 mM] | -2.16% [1 mM] (active) | -21.5% [1 mM] (active) | 4.13% [1 mM] (active) | -69.9% [1 mM] (active) | -16.8% [1 mM] (active) | -33.2% [1 mM] (active)
2 | O=C(/C=C/c1cccc(Cl)c1Cl)Nc1ncc(Cc2ccccc2Cl)s1 | 44.7% | 55.7% | 56.9% | 44.6% | 84.2% | 46.4% | 48% | 39.6% | 21.5% | 50.6% | 19.1% | 35.4% | 73.6% | 80.1% | 70.2% | 70.4% | 39.3% | 11.3% | 38% | 31%
3 | CC1(C)CC2=C3C=C[C@@H]4[C@@]5(C)CCC(=O)C(C)(C)[C@@H]5CC[C@@]4(C)[C@]3(C)CC[C@@]2(C(=O)O)C[C@H]1O | 9.89% (active) | 34.9% | 21.8% | 17.1% | 16.9% | 8.49% (active) | 22.9% | 34.9% | 13.3% | 19.5% | 24.4% | -7.05% (active) | 32.6% | 74.4% | 24.4% | 1% (active) | 16.5% | 11.6% | 58.1% | 33.3%
4 | Cc1ccc2c(=O)cc(C(=O)Nc3sc4c(c3C(=O)NCc3cccnc3)CCCC4)oc2c1C | 109% | 103% | 95.3% | 78.5% | 116% | 96.8% | 90.6% | 89.1% | 93% | 90.3% | 89.8% | 102% | 98.4% | 105% | 105% | 100% | 100% | 106% | 91.7% | 98.9%
5 | FC(F)(F)c1ccc(Cn2cc(CSc3nc4ccccc4s3)nn2)cc1 | 95.6% | 99.5% | 99.9% | 78.7% | 97.6% | 101% | 84.3% | 86% | 91% | 98.1% | 96.3% | 96.7% | 91% | 98.6% | 94.8% | 104% | 97.7% | 105% | 88.6% | 95.7%
6 | C=C1CC[C@@H]2C(C)(C)[C@@H](O)CC[C@@]2(C)[C@@H]1COc1ccc2ccc(=O)oc2c1 | 88.3% | 60.3% | 74.9% | 52.6% | 95% | 80.1% | 73.5% | 68.9% | 60.8% | 47.4% | 73.2% | 50.7% | 83.4% | 117% | 67.5% | 112% | 95.3% | 78.3% | 101% | 61.7%
7 | O=C(NCc1cccc(CNC(=O)Nc2nc3ccccc3[nH]2)c1)Nc1nc2ccccc2[nH]1 | -11.8% (active) | 11% | -52.2% (active) | 62.6% | -32.7% (active) | 70.2% | 31.6% | -31% (active) | 30.3% | -16.1% (active) | 40.1% | -18.8% (active) | -52.3% (active) | -2.26% (active) | -75.7% (active) | -19% (active) | 13.7% | -42.3% (active) | -15.3% (active) | 83.3%
8 | CN(CCCNC(=O)Cc1ccc2ccc3cccc4ccc1c2c34)CCCNc1cc(-c2ccc3ccccc3c2)nc2ccccc12 | -59.5% (active) | -44.6% (active) | -66.2% (active) | -47.4% (active) | -58.2% (active) | -66.4% (active) | -36.9% (active) | -62% (active) | -74.5% (active) | -82.9% (active) | -70.8% (active) | -47% (active) | -25.3% (active) | -88.2% (active) | -83% (active) | -85.6% (active) | -19.4% (active) | -81.5% (active) | -32% (active) | -77.7% (active)
9 | NC(=O)c1c(NC(=O)c2cccc(C(F)(F)F)c2)sc2c1CCC(=O)C2 | -18.5% (active) | 9.15% (active) | 3.64% (active) | -95.9% (active) | 5.23% (active) | -93.4% (active) | -55% (active) | 53.2% | 0.959% (active) | -18.1% (active) | -13.2% (active) | -22.5% (active) | 13.6% | 12.8% | -92.2% (active) | 1.42% (active) | -6.14% (active) | -37.6% (active) | 9.53% (active) | -2.23% (active)
10 | O=c1ccc(=O)n(-c2nc(-c3ccc([N+](=O)[O-])cc3)cs2)[nH]1 | 108% | 101% | 101% | 82.4% | 107% | 102% | 101% | 87.9% | 99.4% | 86.5% | 94.5% | 95.3% | 102% | 102% | 101% | 107% | 99.3% | 102% | 98.8% | 104%
11 | Cc1ccc(C(=O)c2ccc(CC(=O)N=Nc3c(O)[nH]c4ccc(Br)cc34)n2C)cc1 | 91.3% | 74.3% | 85.2% | 64.7% | 131% | 88.9% | 79.7% | 89.3% | 95.4% | 86% | 101% | 92.7% | 94.9% | 91.7% | 97.6% | 91.3% | 77.5% | 105% | 99.6% | 87.7%
12 | Clc1ccccc1-c1cnn2cc(-c3ccccc3)cnc12 | 101% | 83.3% | 79.5% | 84.6% | 89.1% | 74.1% | 81.4% | 72% | 89.2% | 83.7% | 59.9% | 87.1% | 78.9% | 79.6% | 76.1% | 83.9% | 78.6% | 90% | 74.4% | 83.7%
13 | COC(=O)c1c2c(c(C)[n+]([O-])c1C)C(=O)C(NCc1cccc(Cl)c1)=CC2=O | 33.7% | 46.2% | 0.796% (active) | 50.6% | 73.5% | 26.6% | 42.2% | 106% | 17.5% | -12.6% (active) | 9.98% (active) | 26.9% | -5.76% (active) | 40.6% | -76% (active) | 81.3% | 2.76% (active) | -23.9% (active) | 79.1% | 0.849% (active)
14 | N#Cc1c(Nc2ccc(N3CCOCC3)cc2)nc(SCC(=O)c2ccc(Br)cc2)nc1-c1ccccc1 | 94.4% | 100% | 104% | 87.3% | 96.6% | 109% | 99.7% | 105% | 125% | 99.2% | 101% | 111% | 101% | 95.6% | 105% | 95% | 107% | 105% | 105% | 103%
15 | O=C1/C(=C\c2cccc3nccnc23)SC(=S)N1CCc1ccc(O)cc1 | 108% | 100% | 84.9% | 62.1% | 121% | 97.3% | 79.1% | 105% | 67.2% | 93.1% | 92.1% | 83% | 99.1% | 104% | 89.4% | 110% | 95.4% | 101% | 95.4% | 96.9%
